Data taken from PubChem BioAssay (NCATS).
Records with an inconclusive call do not appear. Entries that show only a call come without a potency. Active and inactive are the calls of the source. The call rests on the fitted dose curve; in most records, active means well fitted cell-killing curve with a large enough effect; inconclusive means small, poorly fitted or top-dose-only effect; inactive means flat fitted curve, though single readings scatter.

Test: qHTS of pediatric cancer cell lines to identify multiple opportunities for drug repurposing: Primary screen for Rh18 cells (AID 1347102); further: nearly all actives have a fitted effect of over 65% in size
Settings: Rh18 rhabdomyosarcoma viability, CellTiter-Glo luminescence, 48 h; series mostly up to 46 µM
From the text: Drug repurposing or repositioning has been offered as a strategy for drug development in oncology programs. This approach has special potential for childhood cancers and other rare or orphan diseases, where the expected return on new drug development has been a disincentive to pharmaceuticals.
In this project we exploit the poly-pharmacology of drugs to discover new indications via phenotypic screening of a panel of 19 well-characterized cell lines derived from solid tumors seen in children and adolescents. The goal is to identify approved drugs with previously unrecognized anticancer properties that has the potential to reveal new mechanisms and biological processes involved in carcinogenesis or drug resistance. We employed a titration-based paradigm (quantitative high-throughput screening or qHTS), where all compounds were tested at multiple concentrations for their effect on cell viability. Concentration-response curves (CRCs) were derived directly from the primary screen, and both potency and efficacy values were used to identify compounds with robust bioactivity profiles. We screened the NIH Chemical Genomics Center (NCGC) Pharmaceutical Collection (NPC) and Mechanism Interrogation Plate (MIPE) small molecule collections of approved and investigational compounds against these cell lines; and measured metabolically active cells after 48 hours of compound treatment as a proxy for cell viability.
Assay Submitter: Nathalia J. Martinez, National Center for Advancing Translational Sciences, National Institutes of Health, Rockville, MD, USA; email: natalia.martinez@nih.gov
[1] Shen, M et al. Quantitative high-throughput phenotypic screening of pediatric cancer cell lines identifies multiple opportunities for drug repurposing. Oncotarget 2017 Dec 19;9(4):4758-4772. PMID 29435139.
The cells were obtained from University of North Carolina (UNC), Pediatric Preclinical Testing Program (PPT), and Coriell Institute (CI).
qHTS cell viability assay:
Cells were assayed in growth media at a density of 500-1,000 cells/well. Five microliters of cells were dispensed into 1,536-well, white, solid-bottom, TC-treated plates (Greiner Bio One) using a multidrop dispenser and incubated at 37 degrees C, 5% CO2, under a humidified atmosphere for 5 hours. Twenty-three nanoliters of compounds and controls (neutral control DMSO or positive control bortezomib at final concentration of 2.3 µM) were subsequently transferred by Kalypsys pintool. For primary screens, the MIPE collection was tested at 11-point dilutions (final concentrations range from 0.78 nM to 46 µM) and the NPC collection at 8-point dilutions (final concentrations range from 0.59 nM to 46 µM). Compounds tested in follow-up screens were assayed at 11-point dilutions. Cells were incubated for 48 hours, followed by addition of 3 µL of CellTiter-Glo (Promega). After a 15 min incubation at room temperature, samples were analyzed for luminescence intensity using a ViewLux High-throughput CCD imager equipped with clear filters.
Potency means the concentration at half of the fitted maximal effect.

Compound	Potency
CCN(C(C)=O)c1cccc(-c2ccnc3c(C#N)cnn23)c1	inactive
C=C1CC[C@@]2(O)[C@H]3Cc4ccc(O)c5c4[C@@]2(CCN3CC2CC2)[C@H]1O5	inactive
Cc1cccc(C)c1NC(=O)CN1CCCC1=O	inactive
C=C1C[C@@H]2[C@H](CC[C@]3(C)C(=O)CC[C@@H]23)[C@@]2(C)C=CC(=O)C=C12	inactive
Cc1sc2c(c1C)C(c1ccc(Cl)cc1)=N[C@@H](CC(=O)OC(C)(C)C)c1nnc(C)n1-2	0.935 µM (active)
COC1(CS(=O)c2ccccc2)CCN(CCc2c[nH]c3ccc(F)cc23)CC1 (stereo not given)	inactive
CCC1(C2=NCCN2)Cc2ccccc2O1 (stereo not given)	inactive
C[C@]12CC[C@H]3[C@@H](CCC4=CC(=O)CC[C@@H]43)[C@@H]1CC[C@@H]2OC(=O)CCc1ccccc1	inactive
C[C@]12C/C(=C/O)C(=O)C[C@@H]1CC[C@@H]1[C@@H]2CC[C@@]2(C)[C@H]1CC[C@]2(C)O	inactive
Oc1cccc2cccnc12	inactive
CN1CCN(C(=O)O[C@H]2c3nccnc3C(=O)N2c2ccc(Cl)cn2)CC1	inactive
N[C@@H](Cc1ccc(Oc2cc(I)c(O)c(I)c2)c(I)c1)C(=O)O	inactive
COc1ccc(Cc2nccc3cc(OC)c(OC)cc23)cc1OC	inactive
O=c1[nH]c2ccccc2n1CCCN1CCC(n2c(=O)[nH]c3cc(Cl)ccc32)CC1	inactive
C=CCN1CC[C@]23c4c5ccc(O)c4O[C@H]2C(=O)CC[C@@]3(O)[C@H]1C5	inactive
CCCN1CCC[C@@H]2Cc3[nH]ncc3C[C@H]21	inactive
O=[N+]([O-])c1cc([As](=O)(O)O)ccc1O	inactive
COc1ccc(C(=O)c2c(C)n(CCN3CCOCC3)c3ccccc23)cc1	inactive
C[C@]12CCC(=O)C(O)=C1CC[C@@H]1[C@@H]2CC[C@]2(C)C(=O)CC[C@@H]12	inactive
COc1ccc(C(CN(C)C)C2(O)CCCCC2)cc1 (stereo not given)	inactive

Compound	Potency
Cc1cc(SCc2sc(-c3ccc(C(F)(F)F)c(F)c3)nc2C)ccc1OCC(=O)O	inactive
O=C(NC(O)C(Cl)(Cl)Cl)NC(O)C(Cl)(Cl)Cl (stereo not given)	inactive
COc1ccccc1N1CCNCC1	inactive
Cc1cccc(C)c1NC1=NCCCS1	inactive
CC(C)(C)CC(C)(C)c1ccc(O)cc1	inactive
CNC(=O)c1ccc(N2C(=S)N(c3ccc(C#N)c(C(F)(F)F)c3)C(=O)C23CCC3)cc1F	inactive
CC(C)=CC1C(C(=O)OCc2cccc(Oc3ccccc3)c2)C1(C)C (stereo not given)	inactive
O=C1CC[C@@]2(O)[C@H]3Cc4ccc(O)c5c4[C@@]2(CCN3CC2CC2)[C@H]1O5	inactive
Oc1ccccc1-c1ccccc1	inactive
COC[C@H]1OC(=O)c2coc3c2[C@@]1(C)C1=C(C3=O)C2CCC(=O)[C@@]2(C)C[C@H]1OC(C)=O (stereo not given in full)	20.9 µM (active)
NN=C(N)N	inactive
Cc1ncc(CNC(=O)N(CCCl)N=O)c(N)n1	inactive
NCCc1cc(O)c(O)cc1O	inactive
C#CCOC(C(=O)OCCN(C)C)(c1ccccc1)c1ccccc1	inactive
Nc1ccncc1	inactive
CC(C)(C)NCC(O)c1cc(Cl)c(N)c(Cl)c1 (stereo not given)	inactive
O=C(O)c1ccc2[nH]cc(CCCCN3CC=C(c4ccccc4)CC3)c2c1	inactive
c1ccc(C2CC2)c(OCC2=NCCN2)c1	inactive
CN(C)CCN(C)CCc1ccc(Cl)c(Cl)c1	inactive
O=P1(NCCCl)OCCCN1CCCl (stereo not given)	inactive
